53 compounds from PubChem BioAssay AID602233 (National Center for Advancing Translational Sciences (NCATS), 2012) can be followed below.

SMILES strings stand for the structures. About 170 (0.045%) of roughly 380,000 compounds were called active. The list comes from a sample in which actives are over-represented; it also holds similar structures and randomly drawn compounds. Values without a mark were called inactive. Calls follow the shape of the dose curve; as a rule, active = well fitted inhibition curve with a large enough effect; inconclusive = small, poorly fitted or top-dose-only effect; inactive = no such curve, though single readings can be large or run the other way.
% is scaled to controls: 0 for no effect and ±100 for the full control effect; potency is read from the fitted curve at half-maximal effect.

Chain of Phosphoglycerate kinase, glycosomal (Trypanosoma brucei brucei) (P07378 whole entry, looked up): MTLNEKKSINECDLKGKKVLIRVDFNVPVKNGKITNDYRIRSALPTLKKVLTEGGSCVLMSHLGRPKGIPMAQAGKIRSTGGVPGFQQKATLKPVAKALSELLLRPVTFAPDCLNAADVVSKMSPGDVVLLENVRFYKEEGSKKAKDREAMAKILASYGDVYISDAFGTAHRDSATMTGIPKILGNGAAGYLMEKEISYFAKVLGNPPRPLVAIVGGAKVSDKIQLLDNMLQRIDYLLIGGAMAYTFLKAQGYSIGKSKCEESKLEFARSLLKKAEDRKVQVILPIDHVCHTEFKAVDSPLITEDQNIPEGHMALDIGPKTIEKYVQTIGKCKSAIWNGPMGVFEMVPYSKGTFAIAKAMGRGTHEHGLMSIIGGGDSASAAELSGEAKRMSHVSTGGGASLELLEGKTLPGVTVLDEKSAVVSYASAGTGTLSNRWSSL

For this assay, the target named is Phosphoglycerate kinase, glycosomal (Trypanosoma brucei brucei) (UniProt P07378). Description: qHTS Assay to Find Inhibitors of Phosphoglycerate Kinase. Also: nearly all actives have a fitted effect of over 60% in size. To be noted: PGK/GAPDH coupled, Kinase-Glo luminescence, 60 min; series mostly up to 57.5 µM; activity change, negative = inhibition: at the top concentration. From the text:
Several species of the Trypanosomatidae family of parasitic protozoans cause a spectrum of diseases throughout the tropical and subtropical world. Sleeping sickness, caused by two subspecies of Trypanosoma brucei, is endemic to areas of sub-Saharan Africa, while Chagas disease, a manifestation of Trypanosoma cruzi infection, is prevalent throughout Central and South America. In addition, many species of Leishmania are responsible for a range of cutaneous and visceral diseases, causing ulcers, destructive lesions and kalaazar, a lethal infection of the viscera. Collectively, these organisms infect 30 million people worldwide (~500 million live in endemic areas), and account for ~130,000 deaths annually. Given their debilitating and prevalent nature, trypanosomatid parasites impose a heavy medical, economic and social burden on entire populations, primarily in the developing world. The problem is further exacerbated by the fact that existing treatments have progressed little in the past 50 years, and current drugs show high toxicity and poor efficacy. […] Blood-stream stages of T. brucei are entirely dependent on glycolysis as a source of ATP, and the tricarboxylic acid cycle and oxidative phosphorylation are both repressed. Glycolysis in axenically cultured T. cruzi, representing the intracellular pathogenic stage, is also essential for these parasites. […] Previous studies have shown that the glycolytic enzyme, phosphoglycerate kinase (PGK), is a viable target for drugs to kill these parasites. […] NIH Molecular Libraries Probe Production Network [MLPCN] NIH Chemical Genomics Center [NCGC] MLPCN Grant: R03 MH093212 PI Name: Malcolm Walkinshaw, University of Edinburgh
3ul of substrate/PGK buffer (columns 1,2,5-48) are dispensed into Greiner white solid bottom 1536-well assay plates; columns 3-4 receive only TEA buffer as 0x PGK controls. Compounds are then transferred via Kalypsys pin tool equipped with 1536-pin array (10nl slotted pins, V&P Scientific, San Diego, CA). Following addition of compound, 1ul of GAPDH (100nM final concentration, all columns) is added to initiate the reaction (this upstream coupling enzyme is necessary for in-well production of PGK substrate, 1,3-bisphosphoglycerate (1,3-BPG), which is unstable and not commercially available). The plates are then incubated at room temperature for 60 minutes. Kinase-Glo Plus reagent is added (2ul) and plates incubated for 10 minutes, before being transferred to a ViewLux high-throughput CCD imager (PerkinElmer) wherein single end-point measurements of luminescence are acquired using a clear filter. All reagents are diluted in an assay buffer consisting of 100mM TEA (pH 7.6), 5mM MgCl2 and 0.01% Tween-20.
(Quantitative high-throughput screening tests each substance at several concentrations.)
As to `CCc1nnc(SCC(=O)Nc2cc(OC)ccc2OC)nc1CC`, the “activity change, negative = inhibition” value was 0.423%. On to `CCc1ccccc1NC(=O)c1cnn(-c2ccc(F)cc2)c1C1CCNCC1`, for which the “activity change, negative = inhibition” value is -3.07%.

As for `CCCN1CN=C(NS(=O)(=O)c2ccc(NC(C)=O)cc2)NC1`, the “activity change, negative = inhibition” value is -8.9%. Turning to `Cc1ccc(NC(=O)c2oc3ccccc3c2NC(=O)Cc2cccs2)cc1`, the “activity change, negative = inhibition” value was -7.26%. As for `CSc1ccc(NC(=O)Cn2nnnc2-c2ccccc2F)cc1`, the “activity change, negative = inhibition” value was 0.393%.

`Cc1ccc(-n2ncc3c(NCCCn4ccnc4)ncnc32)cc1Cl`: the outcome was inactive. As for `COc1ccccc1CNC(=O)c1ccc(NC(=O)N2CC(C)Sc3ccccc32)cc1` (stereo not drawn), the “activity change, negative = inhibition” value was 3.38%. For the compound `COC(=O)c1c(NC(=O)CCCOc2ccccc2)sc2c1CCC(C)C2` (stereo not drawn), the “activity change, negative = inhibition” value was 9.76%.

Regarding `CCOc1ccc(NC(=O)c2c(NC(=O)Cc3ccccc3)sc3c2CCCCC3)cc1`, the “activity change, negative = inhibition” value was 5.92%. In the case of `COc1ccc(OC)c(NC(=O)C2CCN(S(=O)(=O)c3ccc(C)cc3)CC2)c1`, the “activity change, negative = inhibition” value is -0.994%. On the same count and under the same terms, the result for `Cc1nn2c(=O)cc(COC(=O)c3ccccc3NC(=O)COc3ccccc3C)nc2s1` reads 0.156%. In the case of `COC(=O)c1ccc(Cn2c(SCC(=O)N(C)c3ccccc3)nc3ccccc32)cc1`, the “activity change, negative = inhibition” value was -5.74%. For `CCc1cccc(NC(=O)CSc2nccn2C)c1`, the “activity change, negative = inhibition” value is 0.152%. Regarding `CCOc1ccccc1NC(=O)c1ccc2c(c1)CCN2S(=O)(=O)c1ccc(C)cc1`, the “activity change, negative = inhibition” value was -6.13%. For `Cc1c(CC(=O)N2CCN(C(=O)C3COc4ccccc4O3)CC2)c(=O)oc2c(O)c(O)ccc12` (stereo not drawn), the Potency is 8.91 µM (active).

For `O=C(Cn1c(=O)n(Cc2cccs2)c(=O)c2cccnc21)Nc1ccc(F)cc1`, the “activity change, negative = inhibition” value was 9.96%. As to `COc1ccc(Cc2nc3ccc(C(=O)NCc4ccc(OC)cc4OC)cc3o2)cc1`, the “activity change, negative = inhibition” value was 8.22%.

For `Nc1ccc2nc3c(=O)[nH]c(=S)[nH]c3nc2c1`, the Potency was 2.51 µM (active). Turning to `CCOc1cccc(NC(=O)CSc2ncc(-c3ccc(Cl)cc3)[nH]2)c1`, the “activity change, negative = inhibition” value is 3.11%. In the case of `COc1ccc(-c2cn3c(n2)sc2cc(C(=O)Nc4ccc(F)cc4)ccc23)cc1`, the “activity change, negative = inhibition” value is -9.23%. Regarding `O=C(Cn1c(-c2cccs2)cc2ccccc21)NCCc1ccc(Cl)cc1`, the “activity change, negative = inhibition” value was -6.23%.

In the case of `Cc1ccc(NC(=O)c2oc3ccc(S(=O)(=O)N4CCCCC4)cc3c2C)cc1Cl`, the call was inactive.

Turning to `CC(C)(C)c1ccc(OCC(=O)N2CCC(c3nc4ccccc4s3)CC2)cc1`, the compound was called inactive. Regarding `O=C(CC1C(=O)N(c2ccccc2)C(=O)N1CCc1cccs1)Nc1ccc(F)cc1` (stereo not drawn), the “activity change, negative = inhibition” value was -9.54%. Consider `COc1cc(C(CC(=O)NCCC(C)C)N2Cc3ccccc3C2=O)cc(OC)c1OC` (stereo not drawn), for which the “activity change, negative = inhibition” value is -9.14%. Take `COc1ccc(-n2c(=O)c3sc4ccccc4c3n(CC(=O)Nc3cccc(C)c3)c2=O)cc1`: the “activity change, negative = inhibition” value is 3.99%. Turning to `CCCCNc1ccc(-c2nc(-c3ccncc3)no2)cc1[N+](=O)[O-]`, the “activity change, negative = inhibition” value is -0.547%. Consider `CCN(CC)S(=O)(=O)c1nnc(NC(=O)COc2ccccc2Cl)s1`, for which the “activity change, negative = inhibition” value is -3.74%. For `CCOc1ccc(N(C)S(=O)(=O)c2cc(-c3cnc(C)o3)ccc2OC)cc1`, the “activity change, negative = inhibition” value was 2.21%. Consider `O=C(CCC(=O)N1CC2CCCN2c2ccccc21)NCc1ccccc1Cl` (stereo not drawn), for which the “activity change, negative = inhibition” value is -2.17%. On to `CCOc1ccc(CCNC(=O)c2c(C)oc3ncn(C)c(=O)c23)cc1`, for which the compound was called inactive.

Turning to `CCc1cnc2c(c1SCC(=O)N1CCC(C)CC1)c(=O)n(C)c(=O)n2C`, the “activity change, negative = inhibition” value was -7.57%. On to `Cc1oc(-c2ccccc2F)nc1CN1CCC(C(=O)NCCc2ccc(Cl)cc2)CC1`, for which the “activity change, negative = inhibition” value was 0.46%. As to `CCc1ccc(NC(=O)N2CCN(C(=O)c3nsc4ccccc34)CC2)cc1`, the “activity change, negative = inhibition” value was 6.83%. `COc1ccc2c(Sc3ccc(C)cc3)c(C(=O)NC(C)c3ccccc3)[nH]c2c1` (stereo not drawn): the “activity change, negative = inhibition” value was -15.5%. Consider `CCN(Cc1ccccc1)C(=O)c1cn(-c2cccc(OC)c2)c(=O)c2ccccc12`, for which the “activity change, negative = inhibition” value is 4.13%. On to `Cc1cc(C)c(NC(=O)c2cc3sc(Cl)cc3n2C)c(C)c1`, for which the “activity change, negative = inhibition” value was 5.73%. For `COc1ccc(CCNS(=O)(=O)c2cc(-c3cc(C)no3)ccc2C)cc1OC`, the “activity change, negative = inhibition” value was 7.73%. `COC(=O)c1ccccc1NC(=O)c1cc(-c2ccccc2O)no1`: the “activity change, negative = inhibition” value was 0.223%.

`CCCNC(=O)c1ccc2c(c1)ncn2-c1ccc(C)cc1C`: the “activity change, negative = inhibition” value was -4%. For `O=C(c1ccc(Br)cc1)N(Cc1cccs1)c1ccc(F)cc1`, the “activity change, negative = inhibition” value was 3.55%.

For `CCCCc1nn2c(=O)cc(COC(=O)c3ccc(NC(=O)c4ccccc4C)cc3)nc2s1`, the “activity change, negative = inhibition” value is -1.81%. On the same count and under the same terms, under `CCC(=O)N1CCc2cc(S(=O)(=O)NC(CC(C)C)C(=O)NCCc3cccc(C)c3)ccc21` (stereo not drawn) stands 7.21%. For `COc1cccc(OCCn2c(-c3ccc(Br)cc3)nc3ccccc3c2=O)c1`, the “activity change, negative = inhibition” value was 4.47%. Still for that read-out and setting: under `C/C=C(\C)C(=O)N1CC2(CC(c3cccc(NC(=O)CCCCC)c3)=NO2)C[C@@H]1C(N)=O` (stereo partly drawn) stands -20.1%. Turning to `COc1ccc(NC(=O)c2ccco2)cc1NC(=O)COc1ccc(C)c(C)c1`, the “activity change, negative = inhibition” value was 3.35%. For the compound `CCOc1ccccc1CNCc1c(C(=O)O)c(C)n(Cc2ccc(C)cc2)c1C`, the “activity change, negative = inhibition” value is -6.39%.

`O=C(NCc1ccccc1Cl)C1=Cc2cc(Br)ccc2OC1`: the “activity change, negative = inhibition” value is -7.68%.

In the case of `Cc1cc(C)c(/C=C/c2onc(C)c2S(=O)(=O)N2CCC(C(=O)Nc3ccc(Cl)cc3C)CC2)c(C)c1`, the “activity change, negative = inhibition” value was 1.64%. Still for that read-out and setting: the result for `CC1=Nc2cc(C(=O)NCc3ccc(C)cc3)ccc2Sc2ccc(Cl)cc21` reads 1.58%. Regarding `Cc1cc(Br)ccc1NC(=O)Cn1cnc2sc(C)c(S(=O)(=O)N3CCN(C)CC3)c2c1=O`, the outcome was inactive. For `CCc1ccc(CNC(=O)c2cc3cc4ccc(OC)cc4nc3o2)cc1`, the “activity change, negative = inhibition” value was -5.03%.

With `COc1cc(CNC(=O)c2cc3n(n2)CCCN(Cc2cccc(F)c2)C3=O)cc(OC)c1OC`, the “activity change, negative = inhibition” value is -5.91%.
